Bioassay records deposited in PubChem by National Center for Advancing Translational Sciences (NCATS).
Sfp inh: inhibitors of Bacillus subtilis Sfp phosphopantetheinyl transferase | Potency, µM, for the others: largest response in the series, negative = inhibition, usual class: inhibitors | Q9F4F7 | Biochemical Sfp PPTase activity, qHTS | AID 1490 | 3.5% of 310,000 active;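 note: the enzyme is Sfp with the accession as filed and its product quenches rhodamine fluorescence; potency is the fitted concentration of half-maximal effect; 0% = enzyme reaction without inhibitor and -100% = no enzyme wells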
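After 15 min at room temperature with compound, 15 nM Sfp received 5 uM rhodamine-CoA plus 12.5 uM BHQ-2-ybbR (50 mM Hepes pH 7.6, 10 mM MgCl2). Rate came from the fluorescence difference over 30 min, ex 525/em 598 nm.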
G9a block: inhibitors of human histone lysine methyltransferase G9a. Q96KQ7. G9a H3K9 monomethylation, AlphaScreen, 2 h. Potency, µM (titrated, usually from 102 µM), for inactives: at the top dose activity, negative = inhibition, hits mostly inhibitors. 8.8% of 350,000 active; note: potency is the fitted concentration of half-maximal effect; % is set by controls: 0 for no effect and ±100 for the full control effect; nearly all actives have a fitted effect of over 75% in size
Target sequence (Q96KQ7 913-1193 limits assumed): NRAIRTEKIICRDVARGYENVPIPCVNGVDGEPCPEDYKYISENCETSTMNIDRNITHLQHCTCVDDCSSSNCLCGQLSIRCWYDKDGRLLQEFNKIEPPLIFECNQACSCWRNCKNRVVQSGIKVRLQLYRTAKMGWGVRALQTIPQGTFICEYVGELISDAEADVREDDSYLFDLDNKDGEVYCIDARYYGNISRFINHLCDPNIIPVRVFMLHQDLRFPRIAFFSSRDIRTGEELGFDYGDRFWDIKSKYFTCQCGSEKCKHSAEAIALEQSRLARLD
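Enzyme 20 nM + cpd, 15 min RT; add b-H3K9 pep 500 nM / SAM 20 uM; 2 h RT; anti-H3K9me1 Ab 0.5 ug/mL + SA donor / anti-rabbit acceptor beads 20 ug/mL each, 10 min; AlphaScreen read.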
JMJD2A Tudor inh: JMJD2A Tudor domain (human) inhibition. AID 504339. O75164. 4.4% of 390,000 active. Potency, µM (top dose mostly 114 µM), for the others: top-dose activity change, negative = inhibition, most hits filed as inhibitors. AlphaScreen JMJD2A-Tudor / H3K4me3 peptide binding; note: potency is the fitted concentration of half-maximal effect; % is set by controls: 0 for no effect and ±100 for the full control effect; nearly all actives have a fitted effect of over 50% in size
TDP1 inh: TDP1 (human) enzyme inhibition. Q9NUW8. 0.28% of 350,000 active. Potency, µM (titrated, usually from 130 µM), without a hit: top-dose activity change, negative = inhibition, most hits filed as inhibitors. recombinant TDP1, AlphaScreen DNA substrate cleavage; note: potency is the fitted concentration of half-maximal effect; % is set by controls: 0 for no effect and ±100 for the full control effect; nearly all actives have a fitted effect of over 40% in size
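Signal: AlphaScreen proximity between streptavidin donor and anti-FITC acceptor beads on intact substrate. Reaction: Tdp1 1 nM, substrate 15 nM final, 5 min RT after 15 min compound preincubation.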
BAZ2B block: blocks human BAZ2B; Potency, µM (top dose mostly 114 µM), for inactives: at the top dose activity change, negative = inhibition, actives largely listed as inhibitors; AID 504333; 4.4% of 360,000 active; AlphaScreen BAZ2B-H3K14Ac peptide displacement; note: potency is the fitted concentration of half-maximal effect; % is set by controls: 0 for no effect and ±100 for the full control effect; nearly all actives have a fitted effect of over 60% in size
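BAZ2B 50 nM plus b-H3(5-23)K14Ac 50 nM, PBS pH 7.4/0.01% Tween-20, 30 min RT; compound added (max 110 uM), 30 min RT; streptavidin donor/Ni-chelate acceptor beads 10 ug/mL final, 20 min dark; AlphaScreen read.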
HP1b binding inh: blocks HP1-beta chromodomain binding to methylated histone tails. Potency, µM (top dose mostly 114 µM), inactives show at the highest dose activity change, negative = inhibition, most hits filed as inhibitors. AlphaScreen HP1-beta / biotin-H3K9me3 peptide binding. P83916. 0.56% of 390,000 active; note: potency is the fitted concentration of half-maximal effect; nearly all actives have a fitted effect of over 70% in size
Target sequence (P83916 whole entry, looked up): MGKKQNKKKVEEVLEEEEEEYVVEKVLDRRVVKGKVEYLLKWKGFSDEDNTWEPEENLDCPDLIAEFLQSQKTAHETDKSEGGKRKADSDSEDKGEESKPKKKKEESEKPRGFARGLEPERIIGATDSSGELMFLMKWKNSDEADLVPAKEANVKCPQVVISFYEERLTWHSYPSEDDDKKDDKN
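AlphaScreen: HP1-beta (50 nM) preformed 30 min with biotin-H3(1-18)K9me3 peptide (50 nM) in PBS pH 7.4, 0.01% Tween-20. Compound added for 30 min at RT, then streptavidin donor/nickel chelate acceptor beads (10 ug/mL) for 30 min.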
Sfp PPTase conf: confirmation of Bacillus subtilis Sfp PPTase inhibitors; Potency, µM (series often up to 114 µM), without a hit: at the highest dose activity change, negative = inhibition, usual class: inhibitors; shares compounds with Sfp inh; 79% of 380 active; Sfp PPTase enzymatic assay, qHTS titration;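 note: potency is the fitted concentration of half-maximal effect; plate controls were uninhibited Sfp reaction for no effect and no enzyme control for full effect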
Target sequence (Q9F4F7 whole entry, looked up): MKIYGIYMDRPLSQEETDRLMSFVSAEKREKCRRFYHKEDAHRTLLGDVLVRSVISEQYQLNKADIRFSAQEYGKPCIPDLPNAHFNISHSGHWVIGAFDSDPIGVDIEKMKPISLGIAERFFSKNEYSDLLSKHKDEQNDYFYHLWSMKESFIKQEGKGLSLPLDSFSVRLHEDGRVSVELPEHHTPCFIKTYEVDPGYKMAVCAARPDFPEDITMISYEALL
Sfp PPTase gel: Inhibits Bacillus subtilis Sfp phosphopantetheinyl transferase | shares compounds with Sfp inh | 20% of 210 active | purified Sfp, gel-based phosphopantetheinylation read-out | Potency, µM, usual class: inhibitors;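 active = potency below 100 µM; inconclusive = dose-dependent response but potency above 100 µM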;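 note: band intensities scaled against SCH202676 control wells before curve fitting; potency is an IC50 for inhibitors of Sfp transfer activity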
The depositor's hits bear a star; [ ] = dose if it differs, or a comment. Rows were chosen to be rich in hits. Some 12% of all compounds tested hit in one or more screens of this group. Unless noted, calls come from the whole dose curve; as a rule, active = well fitted curve in the direction sought with a large enough effect; inconclusive = small, poorly fitted or top-dose-only effect, or another doubt; inactive = no such curve, though single readings can be large; an effect the other way counts as inactive or inconclusive.

Nc1cccnc1Sc1cccc(Cl)c1 was read as Sfp inh 3.2µM*, G9a block -39%, JMJD2A Tudor inh -15%, TDP1 inh 8%, BAZ2B block -36%[57.1 µM], HP1b binding inh 42% and Sfp PPTase conf 19µM*.
Screening O=C(O)c1cc(/C=C/C(=O)c2cc(F)ccc2O)c2c(c1)COCO2 returned Sfp inh 22µM*, JMJD2A Tudor inh inconclusive, BAZ2B block 50µM*, HP1b binding inh -6%, Sfp PPTase conf 47µM* and Sfp PPTase gel inactive.
Screening CCOC(=O)c1cnc2ccc(OC)cc2c1NCCc1ccccc1 returned G9a block 68%[59 µM], JMJD2A Tudor inh 97%, TDP1 inh 0%[12.3 µM], BAZ2B block 59% and HP1b binding inh 172%.
For NC(=O)c1sc2nc(-c3ccco3)ccc2c1N the results were Sfp inh 5µM*, G9a block inconclusive, JMJD2A Tudor inh -19%, TDP1 inh inconclusive, BAZ2B block -3%, HP1b binding inh 37%, Sfp PPTase conf 6.6µM* and Sfp PPTase gel inactive.
O=C(O)c1cc(=O)c2c3nc4ccccc4oc-3cc(=O)c2[nH]1 was read as Sfp inh 45µM*, G9a block inconclusive and Sfp PPTase conf 53µM*.
COc1ccc(NC(=O)CN(C)C(=O)c2cccc(Oc3ccccc3)c2)cc1 was read as G9a block inconclusive, JMJD2A Tudor inh -22%, TDP1 inh 3%, BAZ2B block 2% and HP1b binding inh 23%.
For Cc1ccc(CCNC(=O)C2CCC(=O)N(Cc3cccc(F)c3)C2)cc1 (stereo not drawn) the results were Sfp inh 0%, G9a block -20%, JMJD2A Tudor inh -22%, TDP1 inh 3%[56.1 µM], BAZ2B block -1% and HP1b binding inh 1%.
For O=C(NCCCn1ccnc1)c1nn2c(C(F)(F)F)cc(-c3ccc(Br)cc3)nc2c1Cl the results were Sfp inh 1.1µM*, G9a block 50µM*, JMJD2A Tudor inh 45µM*, TDP1 inh 0%, BAZ2B block 50µM*, HP1b binding inh inconclusive and Sfp PPTase conf inconclusive.
CCOc1ccc2nc(SCC(=O)c3ccc(C)s3)sc2c1 was read as Sfp inh 18µM*, G9a block inconclusive, JMJD2A Tudor inh -2%, TDP1 inh 1%, BAZ2B block 24%, HP1b binding inh 79%, Sfp PPTase conf inconclusive and Sfp PPTase gel inactive.
For CN(C)C(CNC(=O)C1CCN(S(=O)(=O)c2cccc(Cl)c2Cl)CC1)c1ccccc1 (stereo not drawn) the results were Sfp inh 0%, G9a block -10%, JMJD2A Tudor inh -25%, BAZ2B block -2% and HP1b binding inh 19%.
O=C1c2ccccc2C(Nc2ccccc2)N1Cc1ccc2c(c1)OCO2 (stereo not drawn) was read as Sfp inh 2%, G9a block inconclusive, JMJD2A Tudor inh -29%, BAZ2B block -31% and HP1b binding inh -5%.
Cc1nc2sc3c(c2c(=O)o1)CCC3 was read as Sfp inh 16µM*, G9a block inconclusive, JMJD2A Tudor inh -16%, TDP1 inh 8%, BAZ2B block -27%, HP1b binding inh 26%, Sfp PPTase conf inconclusive and Sfp PPTase gel inconclusive.
`Cc1ccc2[nH]c(=O)c(CN(CCc3ccccc3)Cc3nnnn3CC3CCCO3)cc2c1` (stereo not drawn) gave Sfp inh -14%, G9a block inconclusive, JMJD2A Tudor inh -20%, TDP1 inh 2%, BAZ2B block 5% and HP1b binding inh 18%.
`CCOC(=O)c1c(C)n(S(=O)(=O)c2ccc(C)cc2)c2ccc(NS(=O)(=O)c3ccc(C)cc3)cc12` gave G9a block 7%[59 µM], JMJD2A Tudor inh -18%, BAZ2B block -14% and HP1b binding inh 18%.
`Cc1cc(C)n(CCNC(=O)C2CCC(=O)N(CCc3cccc(F)c3)C2)n1` (stereo not drawn) gave Sfp inh 4%, G9a block 41%, JMJD2A Tudor inh -6%, TDP1 inh 4%, BAZ2B block -10% and HP1b binding inh 18%.
CC1CCCN(C(=O)c2nn(C)c3c2CSc2ccccc2-3)C1 (stereo not drawn) was read as Sfp inh 45µM*, JMJD2A Tudor inh inconclusive, BAZ2B block 2%, HP1b binding inh 15% and Sfp PPTase conf 53µM*.
For COc1ccc2[nH]c(S(=O)Cc3ncc(C)c(OC)c3C)nc2n1 (stereo not drawn) the results were Sfp inh 45µM*, G9a block inconclusive and Sfp PPTase conf 19µM*.
For Nn1c(=O)c2ccccc2n2c(SCc3ccc(C(F)(F)F)cc3)nnc12 the results were Sfp inh 45µM*, G9a block 4µM*, JMJD2A Tudor inh -19%, TDP1 inh 0%, BAZ2B block 5%, HP1b binding inh 17%, Sfp PPTase conf inconclusive and Sfp PPTase gel inactive.
For Nc1ccc(C(=O)n2c3ccccc3c3ccccc32)cc1 the results were Sfp inh 45µM*, G9a block 8.9µM*, JMJD2A Tudor inh -21%, TDP1 inh -2%, BAZ2B block -2%, HP1b binding inh 25% and Sfp PPTase conf inconclusive.
For Nc1c(C(=O)Nc2ccccc2F)sc2nc(-c3ccco3)ccc12 the results were Sfp inh 4µM*, G9a block inconclusive, JMJD2A Tudor inh -15%, TDP1 inh 1%, BAZ2B block -2%, HP1b binding inh 16% and Sfp PPTase conf 1.7µM*.
CC(C)n1nnnc1SCC(=O)c1ccc2c(c1)OCCO2 was read as Sfp inh -3%, G9a block -8%, JMJD2A Tudor inh 11%[11.4 µM], TDP1 inh 4%, BAZ2B block 10% and HP1b binding inh -17%.
Screening Cc1cccc(N2CCC(N3CCN(C4CCCCC4)C(CCO)C3)CC2)c1C (stereo not drawn) returned Sfp inh 10µM*, G9a block 16µM*, JMJD2A Tudor inh -1%, TDP1 inh 3%, BAZ2B block 45µM*, HP1b binding inh 18%, Sfp PPTase conf -7% and Sfp PPTase gel inactive.
Screening COC(=O)C1=C(C)NC(C)=C(C(=O)OCC(C)C)C1c1ccccc1[N+](=O)[O-] (stereo not drawn) returned Sfp inh 40µM*, G9a block 11µM*, JMJD2A Tudor inh 20µM*, TDP1 inh 15%, HP1b binding inh 16µM* and Sfp PPTase conf 37µM*.
For CC(=O)N1CCc2c(sc3c2c(=O)n(-c2ccccc2C)c(=O)n3CC(=O)c2ccccc2)C1 the results were G9a block 16%[59 µM], JMJD2A Tudor inh -8%, TDP1 inh 4%, BAZ2B block 9% and HP1b binding inh 14%.
